From ChEMBL document CHEMBL4513149, “CO-ADD screening of MMV (CH) - MMV compounds” (2021)
Screen size: about 23,000 compounds; about 30 (0.1%) showed an effect of 50% or more. The sample as a whole holds a higher share of strong results than the screen did. Results with a measured potency or affinity are listed apart.

tested on: Pseudomonas aeruginosa; conditions: Concentration 20 uM; ASSAY_TEST Inhibition of Bacterial Growth; detection method Absorption (OD600); MEDIA CAMHB; plate type 384well; NBS; CORNING #3640; time 18 hr

In order of falling Inhibition:
1. CC(C)=CCC/C(C)=C\CNCCNC1C2CC3CC(C2)CC1C3 (centres undefined)  27.33%
2. N=C(N)c1ccc(-c2cc(-c3ccccc3)on2)cc1  13.36%
3. O=C(c1ccc(F)cc1)N(CCNc1ccccc1)c1ccccc1  12.58%
4. Cl.O=C(Nc1ccc(N2CCNCC2)nc1)c1oc(-c2ccccc2)nc1C(F)(F)F  -17.92%
